Screening results deposited in PubChem by several laboratories.
Shown are actives, neighbours in structure and some others; about 4.9% of the full set was active somewhere.
NALP1 inh = blocks the NALP1 inflammasome reconstituted in yeast. S. cerevisiae NALP1/ASC/caspase-1 growth, X-gal OD620, 72 h. inhibition, % at 10 µM. 280,000 tested, 0.61% active. AID 2071; in the data active = inhibition mostly above about 24%, no sharp cut-off; inactive = mostly below about 32%
tim23-1 inh = tim23-1 yeast growth inhibition | AID 463212 | 330,000 tested, 1.3% active | inhibition, % at 20 µM | S. cerevisiae tim23-1 growth, BacTiter-Glo luminescence, 24 h;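 active = growth inhibition of the mutant yeast at or above 50%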;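 note: temperature-sensitive mutant grown at 25 °C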
TIM10 inh = TIM10 yeast growth inhibition. S. cerevisiae TIM10 strain growth, BacTiter-Glo luminescence, 24 h. inhibition, % at 10 µM. 330,000 tested, 1.4% active;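 active = inhibition of 40% or more at the single tested concentration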;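 note: wild-type TIM10 isogenic control strain grown at permissive 25 °C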
SKKanGAS inh = SKKanGAS growth inhibition | inhibition, % at 7.5 µM | 300,000 tested, 1.3% active | S. pyogenes SKKanGAS, kanamycin growth, BacTiter-Glo, 6 h | AID 1662;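 active = mean replicate score, as percent of positive control median, at least 50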;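 note: strain carries kanamycin resistance gene driven by streptokinase promoter and grows in 40 µg/ml kanamycin; loss of luminescence reflects streptokinase promoter inhibition or plain growth inhibition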
NLRP3 yeast inh = NALP3 inhibition in yeast. 330,000 tested, 0.39% active. Yeast reconstituted NLRP3/ASC/caspase-1, beta-gal luminescence, 24 h. AID 2825. inhibition, % at 10 µM;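 active = inhibition of 50% or more; inactive = inhibition below 50%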
tim10-1 inh = growth inhibitors of tim10-1 mutant yeast. S. cerevisiae tim10-1 ts strain growth, BacTiter-Glo, 24 h. inhibition, % at 20 µM. 330,000 tested, 2.2% active. AID 463190;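 active = inhibition of at least 40%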;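 note: mutant grown at 25 °C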
TIM10 conf = confirmation of TIM10 yeast growth inhibitors | S. cerevisiae tim10 strain growth, BacTiter-Glo luminescence, 24 h | 4,600 tested, 63% active | shares compounds with TIM10 inh | inhibition, % at 10 µM;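 active = inhibition of yeast growth at or above a set limit in either of two replicates at 10 µM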; note: this counterscreen used the strain with wild-type TIM10
tim23-1 confirm = confirmation of tim23-1 mutant yeast growth inhibitors. S. cerevisiae tim23-1 growth, BacTiter-Glo luminescence, 24 h. shares compounds with tim23-1 inh. inhibition, % at 20 µM. 4,400 tested, 83% active. AID 463218;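 active = inhibition above about 39% in either of two replicate wells at 20 µM, limit read from the data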;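 note: temperature-sensitive tim23-1 mutant grown at 25 °C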
A number is an active result; 0 = inactive; - = no result given.

SMILES | NALP1 inh | tim23-1 inh | TIM10 inh | SKKanGAS inh | NLRP3 yeast inh | tim10-1 inh | TIM10 conf | tim23-1 confirm
O=C1C=CC2C(c3ccc4c(c3)OCO4)CC1N2Cc1ccccc1 (configuration not stated) | 0 | 58 | 44 | 0 | 0 | 0 | 51 | 47
O=S(=O)(c1ccc2ccccc2c1)N1CCN(c2ccc(O)cc2)CC1 | - | 58 | 44 | - | 0 | 0 | 44 | 48
COc1cc(/C=C/C(=O)OCC(=O)NC(=O)C2COc3ccccc3O2)ccc1OC(F)F (configuration not stated) | - | 0 | 0 | - | 0 | 0 | - | -
COc1ccc(NC(=O)c2cccc(OS(=O)(=O)N(C)C)c2)cc1 | 0 | 0 | 0 | 0 | 0 | 0 | - | -
COC(=O)c1ccc(COc2cc(C)ccc2C)o1 | 0 | 0 | 0 | 0 | 0 | 0 | - | -
O=c1oc(-c2cccs2)nc2c1cnn2-c1ccccc1 | 0 | 51 | 47 | 0 | 0 | 0 | 34 | 47
COc1ccccc1-n1cnc2cc(NC(=O)c3ccco3)ccc21 | 0 | 56.4 | 44.3 | 0 | 0 | 0 | 37.1 | 68.2
Cn1cnc2cc(NC(=O)c3cccs3)ccc21 | 0 | 0 | 0 | 0 | 0 | 0 | - | -
CCc1ccc(/C=N/Nc2ncnc3nc[nH]c23)cc1 | - | 0 | 0 | 0 | 0 | 0 | - | -
COC(=O)/C(=C(/F)Sc1cc(C)c(O)c(C)c1)C(F)(F)F | 0 | 53.6 | 42.4 | 0 | 0 | 0 | 0 | 51.9
Clc1cccc(-c2cc3nc4c(c(NCc5ccco5)n3n2)CCCC4)c1 | 0 | 52 | 0 | 0 | 0 | 0 | - | 59
Cc1ccn2cc(C(=O)Nc3ccc4c(c3)OCCO4)nc2c1 | 0 | 50.3 | 43.8 | 0 | 0 | 0 | 0 | 49.5
O=S(=O)(c1ccc(F)c(Cl)c1)N1CCN(C/C=C/c2ccccc2)CC1 | - | 0 | 0 | - | 0 | 0 | - | -
Cc1nc2ccccc2n1C(=O)c1ccccc1[N+](=O)[O-] | 0 | 0 | 50 | 0 | 0 | 0 | 47 | 40
CC(=O)Nc1ccc(Oc2nc(-c3ccccn3)nc3ccccc23)cc1 | 0 | 0 | 0 | 0 | 0 | 0 | - | -
O=C(Nc1ccc(N2CCCC2)c(Cl)c1)c1cccs1 | 0 | 50.3 | 45.5 | 0 | 0 | 0 | 33.5 | 54.8
O=C(OCn1ncc(Cl)c(Cl)c1=O)c1ccccc1Cl | 0 | - | - | 0 | - | - | - | -
O=C(Nc1ccc2nn(-c3ccccc3)nc2c1)c1cccs1 | 0 | 54.2 | 53.3 | 0 | 0 | 0 | 53.8 | 65.1
Cc1ccc(NC(=O)C2CCN(C(=O)OC(C)(C)C)CC2)cc1S(=O)(=O)N1CCCCC1 | - | 0 | 56.5 | - | 0 | 0 | 0 | -
Cc1nn(-c2ccccc2)c(C)c1C(=O)NCc1ccc(F)cc1 | 0 | 0 | 0 | 0 | 0 | 0 | - | -
Cc1cccc(NC(=O)c2ccco2)c1C | 0 | 0 | 0 | 0 | 0 | 0 | - | -
C#C[C@]1(O)CC[C@H]2[C@@H]3CCc4cc(OC)ccc4[C@H]3CC[C@@]21C | 0 | 0 | 0 | 0 | 0 | 0 | - | -
Cc1cc(OCC(=O)Nc2ccccc2N2CCOCC2)c(C(C)C)cc1Cl | - | 0 | 0 | - | 0 | 0 | - | -
Oc1c(C=Nc2ccccc2)sc2ccccc12 | 0 | 66.2 | 40.2 | 0 | 0 | 0 | 45.4 | 62.1
CCc1ccc2c(c1)/C(=N/N(C)C(=S)NC)C(=O)N2 | 0 | 0 | 0 | 0 | 0 | 0 | - | -
SMILES | NALP1 inh | tim23-1 inh | TIM10 inh | SKKanGAS inh | NLRP3 yeast inh | tim10-1 inh | TIM10 conf | tim23-1 confirm
N#C/C(=C\c1ccccc1Cl)C(=O)Nc1ccccn1 | 0 | 63.9 | 43.3 | 0 | 0 | 0 | 0 | 42.0
CC(C)CN(C(=O)c1ccc2c(c1)OCCO2)c1c(N)n(Cc2ccccc2)c(=O)[nH]c1=O | - | 52 | 0 | 0 | 0 | 0 | - | 55
Cc1ccc(-c2nnc(N3CCC(C)CC3)c3ccccc23)cc1 | 0 | 53 | 0 | 0 | 0 | 0 | - | 69
O=c1oc2ccccc2c(Nc2ccccc2O)c1[N+](=O)[O-] | 0 | 0 | 0 | 0 | 0 | 0 | - | -
C=CCNC(=O)C1CCN(c2cc(C)nc(-c3ccccc3)n2)CC1 | 0 | 0 | 0 | 0 | 0 | 0 | - | -
N#Cc1ccccc1Cn1cc(/C=C/[N+](=O)[O-])c2ccccc21 | 74.7 | 69.1 | 66.7 | 0 | 0 | 0 | 0 | 81.8
Cc1cc(C2CCCCC2)n(O)c(=O)c1 | - | 66 | 59 | - | 0 | 0 | 62 | 53
CC1=NN(c2ccccc2)C(=O)/C1=C\c1c(C)[nH]n(-c2ccccc2)c1=O | 0 | 0 | 0 | 0 | 0 | 0 | - | -
CC(C)(C)c1cc(C(C)(C)C)cc(S(=O)(=O)CCc2ccccn2)c1 | 0 | 59.3 | 50.6 | 0 | 0 | 0 | 56.7 | 54.0
Cc1nn(-c2ccccc2)c(N2CCCC2)c1/C=N/NC(=O)c1ccccc1O | 0 | 0 | 0 | 0 | 0 | 0 | - | -
CCOc1nc(-c2ccncc2)nc2ccccc12 | 0 | 57 | 58 | 0 | 0 | 0 | 44 | 54
CCOc1ccccc1/C=c1\sc2ncnn2c1=O | 0 | 60.0 | 43.1 | 0 | 0 | 0 | 31.7 | 73.9
CC(c1ccccc1)N1CCn2c(nc3cc(NC(=O)c4cccs4)ccc32)C1 (configuration not stated) | 0 | 53.3 | 43.5 | 0 | 0 | 0 | 32.2 | 63.5
CC[C@]12c3[nH]c4ccc(Cl)cc4c3CCN1C(=O)[C@@H](CC(=O)NCCCN(C)C)C[C@@H]2C(=O)N1CCN(C(=O)c2ccco2)CC1 | - | 0 | 0 | - | - | 0 | - | -
CCN1CCN(C(=O)/C=C/c2c(F)cccc2Cl)CC1 | 0 | 0 | 0 | 0 | 0 | 0 | - | -
CC(C)(C)c1csc(NC(=O)c2ccc(Cl)s2)n1 | 0 | 70 | 0 | 0 | 0 | 0 | - | 74
O=C(N=C1N=C2C=CC(Br)=CN2Cc2ccccc21)c1ccc([N+](=O)[O-])cc1[N+](=O)[O-] | 0 | 0 | 0 | 0 | 0 | 0 | - | -
CCOC(=O)c1c(N)sc(C(=O)Nc2ccccc2)c1C | 0 | 55.4 | 41.3 | 0 | 0 | 0 | 0 | 68.0
Cn1c(SCC(=O)N/N=C/c2ccc([N+](=O)[O-])s2)nnc1-c1ccc(Cl)cc1 | 0 | 61.9 | 80.8 | 0 | 0 | 0 | 0 | 65.2
CCCSc1nc2c(cnn2-c2ccc(C)cc2)c(=O)[nH]1 | 0 | 0 | 0 | 0 | 0 | 0 | - | -
Cc1cccc(N2CC(C(=O)NC3CCCCCC3)CC2=O)c1C (configuration not stated) | - | 0 | 0 | - | 0 | 0 | - | -
O=C(NCC(=O)N(c1ccccc1)C(C(=O)NC1CCCC1)c1cccnc1)c1cccs1 (configuration not stated) | 0 | 0 | 0 | 0 | 0 | 0 | - | -
Cc1ccc(-c2nnc(N3CCCCCC3)c3ccccc23)cc1 | 0 | 59.9 | 43.8 | 0 | 0 | 0 | 0 | 54.2
CCCC(=O)NC(=S)Nc1ccccc1N1CCOCC1 | 0 | 0 | 0 | 0 | 0 | 0 | - | -
COc1ccc(NC(=O)CN(C)C(=O)CCCN2C(=O)c3cccc4cccc(c34)C2=O)cc1 | - | 0 | 0 | 0 | 0 | 0 | - | -
O=C(c1ccc([N+](=O)[O-])o1)N1CCc2ccccc2C1 | - | 59 | 73 | 0 | 0 | 0 | 73 | 0
